The target of experiment [1] is T1, 3-phosphoinositide-dependent protein kinase 1 (Homo sapiens) (UniProt O15530).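 Also: values are mean inhibition of PDK1.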
T1 sequence (whole entry): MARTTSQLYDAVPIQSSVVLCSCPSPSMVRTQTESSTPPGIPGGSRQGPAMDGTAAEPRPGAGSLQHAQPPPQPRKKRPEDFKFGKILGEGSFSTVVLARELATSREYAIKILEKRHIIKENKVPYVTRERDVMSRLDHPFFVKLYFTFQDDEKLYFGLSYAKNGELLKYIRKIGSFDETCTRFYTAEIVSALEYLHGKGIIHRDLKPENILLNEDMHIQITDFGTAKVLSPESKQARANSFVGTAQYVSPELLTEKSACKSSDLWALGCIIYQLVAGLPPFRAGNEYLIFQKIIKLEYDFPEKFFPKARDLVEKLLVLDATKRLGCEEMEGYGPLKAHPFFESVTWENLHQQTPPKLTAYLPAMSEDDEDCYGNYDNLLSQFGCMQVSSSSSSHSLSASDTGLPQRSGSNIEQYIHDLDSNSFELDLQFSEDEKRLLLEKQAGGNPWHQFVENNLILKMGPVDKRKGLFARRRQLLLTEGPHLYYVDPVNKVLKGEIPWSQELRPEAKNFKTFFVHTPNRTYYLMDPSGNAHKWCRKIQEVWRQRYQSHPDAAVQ
The settings on record: at 0.1 µM.

Experiment [2] has as its target cAMP-dependent protein kinase catalytic subunit alpha (Homo sapiens) (UniProt P17612). Conditions: at 0.1 µM.
Experiment [3] shares this target. The settings on record: at 1 µM.
For experiment [4], the target named is Protein kinase C alpha type (Homo sapiens) (UniProt P17252). The settings on record: at 0.1 µM.
For experiment [5] the target is unchanged. The settings on record: at 1 µM.
Experiment [6] concerns the target Protein kinase C beta type (Homo sapiens) (UniProt P05771). The settings on record: at 0.1 µM.
Experiment [7] shares this target. Conditions: at 1 µM.
Experiment [8] has as its target Protein kinase C eta type (Homo sapiens) (UniProt P24723). Conditions: at 0.1 µM.
The target is the same in experiment [9]. Conditions: at 1 µM.
Experiment [10] has as its target Protein kinase C gamma type (Homo sapiens) (UniProt P05129). Conditions: at 0.1 µM.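 Also: values are mean percent inhibition of PKC gamma.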

Molecules are shown by their SMILES.

Sequence of Protein kinase C beta type (Homo sapiens) (P05771 2-671 limits assumed): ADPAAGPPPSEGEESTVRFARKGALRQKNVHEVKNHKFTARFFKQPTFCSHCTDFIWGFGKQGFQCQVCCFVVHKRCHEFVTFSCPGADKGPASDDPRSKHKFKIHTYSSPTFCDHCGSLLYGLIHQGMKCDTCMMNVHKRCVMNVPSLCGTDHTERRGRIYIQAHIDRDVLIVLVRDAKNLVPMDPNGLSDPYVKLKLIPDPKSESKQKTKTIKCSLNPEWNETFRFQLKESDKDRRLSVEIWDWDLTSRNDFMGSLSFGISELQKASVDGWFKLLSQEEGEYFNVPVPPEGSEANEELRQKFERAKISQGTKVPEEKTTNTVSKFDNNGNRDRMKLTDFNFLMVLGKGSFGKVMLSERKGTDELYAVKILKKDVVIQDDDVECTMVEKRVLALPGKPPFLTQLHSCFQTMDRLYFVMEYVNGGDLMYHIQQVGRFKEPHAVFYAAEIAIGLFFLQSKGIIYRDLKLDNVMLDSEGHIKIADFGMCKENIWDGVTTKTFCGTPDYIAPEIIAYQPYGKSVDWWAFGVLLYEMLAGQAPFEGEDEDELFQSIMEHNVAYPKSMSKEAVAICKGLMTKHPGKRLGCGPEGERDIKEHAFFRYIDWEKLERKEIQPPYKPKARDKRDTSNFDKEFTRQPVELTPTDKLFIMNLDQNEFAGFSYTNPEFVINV
Sequence of Protein kinase C eta type (Homo sapiens) (P24723 whole entry): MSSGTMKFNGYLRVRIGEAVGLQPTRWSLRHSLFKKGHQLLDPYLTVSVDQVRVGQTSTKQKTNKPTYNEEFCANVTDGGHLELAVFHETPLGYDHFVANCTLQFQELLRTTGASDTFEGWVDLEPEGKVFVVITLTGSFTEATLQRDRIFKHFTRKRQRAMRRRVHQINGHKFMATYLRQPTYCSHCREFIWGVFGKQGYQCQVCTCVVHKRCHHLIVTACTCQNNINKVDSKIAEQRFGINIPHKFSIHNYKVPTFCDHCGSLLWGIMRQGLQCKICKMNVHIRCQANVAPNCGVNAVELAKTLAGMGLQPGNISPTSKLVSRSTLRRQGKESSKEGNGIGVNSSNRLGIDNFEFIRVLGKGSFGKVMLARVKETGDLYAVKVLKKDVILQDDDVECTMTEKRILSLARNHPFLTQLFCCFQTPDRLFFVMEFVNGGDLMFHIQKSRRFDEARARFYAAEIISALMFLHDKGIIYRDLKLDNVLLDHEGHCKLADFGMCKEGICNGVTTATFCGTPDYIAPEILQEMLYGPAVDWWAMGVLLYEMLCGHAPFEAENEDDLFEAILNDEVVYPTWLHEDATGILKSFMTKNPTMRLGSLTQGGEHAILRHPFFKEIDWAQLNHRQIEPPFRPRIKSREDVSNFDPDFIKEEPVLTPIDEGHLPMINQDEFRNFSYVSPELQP

For the molecule `C/C(Nc1ccc(S(N)(=O)=O)cc1)=C1/C(=O)Nc2ccccc21`, the inhibition (usually the relative decrease from the control value, in per cent) in experiment [1] was 6.52%; in experiment [2] it was -1.19%; in experiment [3], 2.61%; in experiment [4], 0.02%; in [5], 0.38%; in [6] it was -0.26%. The inhibition is 1.85% in experiment [7], -1.23% in experiment [8], -1.17% in [9] and -3.82% in experiment [10].
Regarding `COc1ccc2cc(-c3c(-c4ccncc4)nc(-c4ccc(S(C)(=O)=O)cc4C)n3C)ccc2c1`, the inhibition turned out to be 0.71% in experiment [1]; 8.44% in [2]; 29.8% in experiment [3]; 1.11% in experiment [4]; 6.73% in [5]; 2.3% in [6]. Further, the inhibition was determined as 14.5% in [7], 7.27% in [8], 7.65% in experiment [9] and 2.09% in experiment [10].
Consider `C#Cc1cccc(Nc2ncnc3ccc(OCCCCNCCS(C)(=O)=O)cc23)c1`, for which the inhibition in experiment [1] is 1.83%; in experiment [2], -0.23%; in experiment [3] it was -0.04%; in [4] it was -2.51%; in [5] it was 0.29%; in experiment [6], 1.6%. Further, the inhibition in experiment [7] is 4.77%; in experiment [8], 0.97%; in experiment [9], 4.94%; in [10], 3.27%.
For the molecule `CCc1cccc(CC)c1/C=C/c1cncc(C(=O)NC)c1`, the inhibition worked out at 0.34% in experiment [1]; 1.89% in experiment [2]; 1.06% in [3]; 1.01% in experiment [4]; 3.13% in experiment [5]; 0.31% in [6]. In addition, the inhibition in experiment [7] is 0.32%; in experiment [8], 1.99%; in [9], -0.26%; in experiment [10], 1.06%.
For the molecule `COC(=O)Nc1nc2ccc(Sc3ccc(NC(=O)Nc4cc(C(F)(F)F)ccc4F)cc3)cc2[nH]1`, the inhibition is 1.38% in experiment [1]; -0.04% in experiment [2]; 2.01% in experiment [3]; 0.22% in [4]; 0.15% in experiment [5]; 0.84% in experiment [6]. The inhibition in [7] is 0.31%; in experiment [8], -1.46%; in experiment [9], 0.54%; in [10], 2.88%.
As for `O=C(NCC1CC1)c1ccc(-c2cccc(C(=O)NC3CC3)c2)cc1`, the inhibition is 0.6% in experiment [1]; 0.93% in experiment [2]; 0.36% in experiment [3]; 1.02% in experiment [4]; 0.96% in experiment [5]; -0.06% in experiment [6]. Further, the inhibition is -2% in [7], 3.93% in experiment [8], -1.4% in experiment [9] and 4.6% in experiment [10].
Take `COc1cc(Nc2ncc(-c3ccccc3)o2)cc(OC)c1OC`: the inhibition is -0.87% in [1]; -0.33% in experiment [2]; -0.26% in experiment [3]; -0.31% in experiment [4]; 1.1% in experiment [5]; -1.34% in experiment [6]. For the same molecule, the inhibition was 2.43% in [7], -0.81% in [8], -4.38% in experiment [9] and -1% in experiment [10].
For `COc1ccc2cc(-c3c(-c4ccncc4)nc(-c4ccc([S+](C)[O-])cc4C)n3C)ccc2c1` (stereo not given), the inhibition in [1] is 0.48%; in [2], 2.01%; in experiment [3], 21.8%; in [4] it was 0.33%; in experiment [5] it was 1.35%; in [6] it was 2.04%. The inhibition in experiment [7] is 13%; in experiment [8], 0.16%; in experiment [9], 0.69%; in [10] it was -0.82%.
Take `O=C(Nc1ccc(Oc2ccc3[nH]c(NC(=O)c4ccccc4)nc3c2)cc1)Nc1cc(C(F)(F)F)ccc1F`: the inhibition in [1] is 1.16%; in experiment [2] it was 1.01%; in [3], 1.45%; in experiment [4], 0.3%; in experiment [5], 1.8%; in experiment [6], 0.29%. Moreover, the inhibition came out at 3.18% in experiment [7], 1.1% in experiment [8], 4.58% in [9] and 3.6% in [10].
For `COc1cc2ncn(-c3cc(OCCc4ccccc4)c(C(N)=O)s3)c2cc1OC`, the inhibition was 1.29% in experiment [1]; 1.37% in experiment [2]; -1.08% in experiment [3]; 0.95% in experiment [4]; 1.14% in [5]; 0.05% in experiment [6]. The inhibition was -0.8% in experiment [7], -1.3% in experiment [8], 0.58% in experiment [9] and 1.89% in [10].
For the molecule `COc1ccc(-c2ccc3c(NC(=O)C4CC4)n[nH]c3n2)cc1`, the inhibition in experiment [1] is -1.04%; in experiment [2] it was 1.31%; in [3] it was 1.22%; in [4], -0.95%; in [5], -0.98%; in experiment [6], -0.58%. The inhibition was found to be 1.54% in experiment [7], 1.15% in [8], 1.68% in experiment [9] and 0.57% in experiment [10].
`Cc1ccc(NC(=O)c2ccoc2)cc1-c1ccc(C(=O)NCC2CC2)cc1`: the inhibition in [1] is 0.18%; in experiment [2], 2.1%; in [3], 2.23%; in experiment [4], -0.03%; in [5], 0.82%; in [6], 1.84%. In addition, the inhibition in [7] is 1.76%; in experiment [8], 4.75%; in [9], 3.88%; in [10], -1.55%.
In the case of `O=C(Nc1n[nH]c2cc(-c3ccccc3)ccc12)C1CC1`, the inhibition in [1] was 1.51%; in experiment [2], 1.89%; in experiment [3], 2.35%; in [4] it was 0.99%; in [5], 1.87%; in [6] it was -0.78%. Also, the inhibition in [7] was found to be 4.47%; in experiment [8], 2.72%; in experiment [9], 2.77%; in [10] it was 1.69%.
For the molecule `Fc1ccc(-c2ncn(C3CCNCC3)c2-c2ccnc(Oc3ccc(F)c(F)c3)n2)cc1`, the inhibition was 0.57% in experiment [1]; -0.98% in [2]; 9.25% in experiment [3]; -3.02% in experiment [4]; -0.82% in experiment [5]; -0.22% in [6]. The inhibition in [7] came out at 3.21%; in experiment [8], 3.45%; in [9], 5.62%; in experiment [10], 1.57%.
In the case of `COc1cccc(-n2cnc3c(N/N=C/c4ccncc4)ncnc32)c1`, the inhibition is 0.77% in experiment [1]; -1.92% in experiment [2]; 0.18% in [3]; -2.58% in experiment [4]; -3.28% in [5]; 3.24% in experiment [6]. The inhibition was found to be 5.82% in experiment [7], 3.47% in experiment [8], 0.69% in experiment [9] and 0.93% in experiment [10].
As to `COc1ccc(C2=C(N3CCc4ccccc43)C(=O)NC2=O)cc1`, the inhibition in experiment [1] is 4.19%; in experiment [2], 1.7%; in experiment [3], 1.99%; in [4], 1.46%; in experiment [5], 3.07%; in [6], 1.02%. Moreover, the inhibition in experiment [7] came out at 2.88%; in experiment [8], 2.61%; in [9], 6.52%; in [10], 4.16%.
As for `COc1cc(C)c(N(C)C(=O)CN(C)C)cc1Nc1nc(Nc2cccc(F)c2C(N)=O)c2cc[nH]c2n1`, the inhibition is 3.26% in experiment [1]; -0.93% in experiment [2]; -3.21% in experiment [3]; -3% in experiment [4]; -2.59% in experiment [5]; 1.6% in experiment [6]. Besides, the inhibition in [7] is -0.89%; in experiment [8], 4.46%; in experiment [9] it was 1.91%; in experiment [10], 2.63%.
